Results on 22 compounds are retold here after PubChem BioAssay AID504706 (National Center for Advancing Translational Sciences (NCATS), 2011).

Hit rate of the full screen: of about 320,000 compounds, about 200 (0.062%) were called active. A call without a number means that no potency is given here. Roughly 6% stayed inconclusive and do not appear here. Calls follow the shape of the dose curve; as a rule, active = well fitted activation curve with a large enough effect; inconclusive = small, poorly fitted or top-dose-only effect; inactive = no such curve, though single readings can be large or run the other way. Only a selection was taken, and actives are over-represented in it overall.
Potency is read from the fitted curve at half-maximal effect.

A short description of this assay: qHTS assay for re-activators of p53 using a Luc reporter. Also: nearly all actives have a fitted effect of over 45% in size. The settings on record: H1299 p53-A138V BP100-luciferase reporter, luminescence, 24 h; series mostly up to 92.2 µM. An excerpt:
The p53 tumor suppressor plays a key role in suppression of tumorigenesis and in human carcinogenesis. It is frequently found inactivated in human cancers, mainly by point mutation. These point mutations are found in a wide variety of human cancers and a majority of them affect the DNA binding domain of the protein. The point mutations either alter native p53 conformation or abolish DNA contact. Additionally, cancer cells with p53 mutations are more resistant to chemo-radiation therapies. In order to find activators to reactivate this important protein, a cell-based screen for p53-dependent luciferase-reporter expression was developed. A p53-null H1299 lung cancer cell line was stably co-transfected with a temperature sensitive p53 mutant, p53-A138V, and a p53-responsive BP100-luciferase reporter. This cell model has previously been characterized in a gene chip profiling experiment for p53 activation. By lowering the culture temperature from 37 deg C (mutant p53 conformation) to 32 deg C (w.t. p53 conformation), a 30-60 fold increase in activation of luciferase activity is observed. At assay temperate, 37 deg C, basal reporter expression is very low and after the addition of detection reagent, a luminescent read-out is carried out. NIH Chemical Genomics Center [NCGC] NIH Molecular Libraries Probe Production Centers Network [MLPCN] MLPCN Grant: DA031088-01A1 Assay Provider (PI): Yi Sung, University of Michigan at Ann Arbor
5ul of 1000 cells per well are dispensed in all wells except column 4, into white solid-bottom TC-treated Kalypsys plates. The cells are kept in Opti-MEM and supplemented with 10% FBS and dispensed using a Multidrop (Thermo). Then using the Kalypsys pin-tool, 23nl of compounds are pinned. The compounds are starting concentration at 10mM, with 1:5 dilution, 4 points, and the control compound nocodazole is pinned in column 1 at 25mM, 1:3 dilution, in duplicate, 25mM nocodazole is pinned in column 2. Please note, all concentrations are working concentrations. 5ul of 1pM purified luciferase enzyme is dispensed using the Kalypsys dispenser in column 4. Plates are incubated for 24 hrs at 37 deg C, 5% CO2, and 95% humidity. Then 4ul of the detection reagent Amplite (ABD Bioquest) is added using the Kalypsys dispenser. Plates are incubated for 10 min at ambient room temperature and are then read on the ViewLux (Perkin Elmer) using a clear filter for a luminescent read-out.
On the technique in general: Quantitative high-throughput screening tests each substance at several concentrations.
As for `Cc1cccc(-c2noc(-c3ccc(F)cc3)n2)c1`, the Potency was 31.6 µM (active). In the case of `O=C1N[C@@H](c2ccccc2)COC(=O)[C@H](Cc2ccc(F)cc2)C/C=C\C[C@@H]1CC(=O)N(CCO)Cc1ccccc1` it was “inactive”; in that of `CCN(C[C@H]1N[C@@](CC)(C(=O)OC)[C@H]2C(=O)N(Cc3ccccc3)C(=O)[C@@H]12)S(=O)(=O)c1ccccc1`, “inactive”; in that of `CCN(CC)c1ccc(C(=O)N/N=C(\C)c2cccc(OC)c2)cc1`, “inactive”. In the case of `COc1ccc(/C=C(\C#N)c2c[nH]c3ccccc23)cc1` it was 31.6 µM (active); in that of `N#CCCN(C(=O)COC(=O)c1ccc2c(c1)OCCO2)c1ccccc1`, “inactive”. Take `CC[C@]1(C(=O)OC)[C@H]2C(=O)N(Cc3ccccc3)C(=O)[C@H]2[C@H]2CN=C(SCc3ccc(Cl)cc3)N21`: the Potency result is “inactive”.

Take `O=C(CCc1nc2ccccc2c(=O)[nH]1)OCC(=O)c1cccc(Cl)c1`: the Potency result is “inactive”. As for `COc1ccc(CCNC(=O)COC(=O)c2ncc(Cl)c(Cl)c2Cl)cc1OC`, the Potency entry is “inactive”. As to `Cn1c(N)c(C(=O)COC(=O)c2cccc(S(=O)(=O)N3CCOCC3)c2)c(=O)n(C)c1=O`, the Potency entry is “inactive”. In the case of `CNC[C@@H]1Oc2c(NS(C)(=O)=O)cccc2C(=O)N([C@@H](C)CO)C[C@H]1C` it was “inactive”.

Regarding `Cc1ccc(S(=O)(=O)Nc2ccc3c(c2)C(=O)N([C@H](C)CO)C[C@@H](C)[C@@H](CN(C)C(=O)Nc2cccc4ccccc24)O3)cc1`, the Potency entry was “inactive”. `CCCc1nc2ccccc2c(C(=O)OCC(=O)c2ccc3c(c2)NC(=O)CO3)c1CC`: the Potency entry is “inactive”. Regarding `CC(C)NC(=O)Nc1cccc2c1O[C@@H](CN(C)S(=O)(=O)c1ccc(F)cc1)[C@@H](C)CN([C@H](C)CO)C2=O`, the Potency result is “inactive”. Regarding `C=CCC[C@@H](Cc1ccc(F)cc1)C(=O)O[C@H](CNC(=O)[C@H](CC=C)CC(=O)N(CCO)Cc1ccccc1)c1ccccc1`, the Potency entry is “inactive”. In the case of `COC(=O)[C@]1(Cc2ccccc2)N[C@H](CN(C)S(=O)(=O)c2ccc(OC(F)(F)F)cc2)[C@@H]2C(=O)N(C)C(=O)[C@@H]21`, the Potency result was “inactive”.

As to `COc1ccc2[nH]c3c(c2c1)CCN1C(=O)C(CC(=O)NCCCN(C)C)C[C@H](C(=O)N2CCOCC2)[C@@]31CCC1CCCC1` (some centres not stated), the Potency entry was “inactive”. In the case of `O=C(COC(=O)CSc1ccccc1)Nc1ccc(F)cc1F` it was “inactive”; in that of `C=CC[C@@H](CC(=O)NCCO)C(=O)N[C@H](C)COC(=O)[C@@H](CC=C)CC(=O)OC(C)(C)C`, “inactive”. `C/C(=N\Nc1ncc(Cl)cc1Cl)c1cccs1`: the Potency entry was “inactive”. With `Cc1ccc(C(=O)NCC(=O)NC2CC2)cc1`, the Potency entry is “inactive”. For `COc1ccc2nc3n(c(=O)c2c1)-c1ccc(Cl)cc1C(=O)NC3Cc1ccccc1` (configuration not stated) the value was “inactive”.
